Screens as filed in PubChem.
Nrf2 block: Nrf2 pathway inhibition. A549 ARE-Fluc reporter, luciferase luminescence, 18-24 h. Potency, µM (top dose mostly 46 µM), for the others: top-dose activity change, negative = inhibition, hits mostly inhibitors. actives 2.1% (n = 360,000); also: potency is read from the fitted curve at half-maximal effect; % is scaled to controls: 0 for no effect and ±100 for the full control effect; nearly all actives have a fitted effect of over 60% in size
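Cells were seeded and rested 2 h, then exposed to compounds for 18-24 h. CellTiter-Fluor was read first as a viability measure. BugLite was added 15 min before the final luminescent read of ARE-luciferase activity in A549 cells.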
BRCA1 expr act: activators of BRCA1 expression; Potency, µM (doses to about 46.1 µM), for the others: at the highest dose activation, hits mostly activators; actives 1.1% (n = 380,000); MCF7-BRCA1-FFLuc reporter, luminescence, 48 h; response scale: scaled: vehicle 0%, 10 µM genistein 100%; also: potency is read from the fitted curve at half-maximal effect; nearly all actives have a fitted effect of over 80% in size
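Luminescence from a BRCA1-driven firefly luciferase in MCF7 cells was read after 48 h compound exposure at 37 C. Data normalized against DMSO and a 10microM genistein activation control, then curve-fitted across the titration.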
p53 reactivator: re-activators of mutant p53; AID 504706; Potency, µM (highest dose often 92.2 µM), inactives show top-dose activity change, positive = activation, actives largely listed as activators; actives 0.063% (n = 320,000); H1299 p53-A138V BP100-luciferase reporter, luminescence, 24 h; also: potency is read from the fitted curve at half-maximal effect; % of control where 0% means no effect; nearly all actives have a fitted effect of over 45% in size
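p53-null H1299 cells stably carrying temperature-sensitive p53-A138V and a BP100-luciferase reporter were pinned with compounds (4-point, 1:5 series) and held 24 hrs at 37 deg C. Luminescence was read 10 min after detection reagent.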
IL-2 act: activates IL-2 in a cell-based reporter assay | AID 652025 | activation, % (series mostly up to about 46 µM) | actives 0.065% (n = 360,000) | IL-2 activation reporter assay, cell-based qHTS; stimulated with anti-CD3/CD4/CD28 beads; in transgenic mouse T cells; in the data active = activation above about 50%; inconclusive = mostly about 30% to 49%; also: 0% is about no effect
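EGFP and DsRed fluorescence is measured by plate cytometry in unstimulated transgenic mouse T cells exposed to compound for 60 minutes, then stimulated 18 hours at 37 degrees C with anti-CD3/anti-CD4 beads plus anti-CD28.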
A549 tox-1: counter-screen for Nrf2 inhibitors: cytotoxicity in A549 cells. A549 ARE-Fluc cells, CellTiter-Fluor viability, 18-24 h. Potency, µM (highest dose often 46 µM), without a hit: at the top dose activity change, negative = cytotoxicity, most hits filed as inhibitors. actives 0.16% (n = 390,000). AID 504648; also: potency is read from the fitted curve at half-maximal effect; % is scaled to controls: 0 for no effect and ±100 for the full control effect
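A549 ARE-Fluc cells in 5% FBS OPTI-MEM, 5000 cells/well, rested 2 h then exposed to compounds in concentration-response for 18-24 h at 37 °C. Viability by CellTiter-Fluor fluorescence (Ex 405/Em 525) after 30 min; luciferase luminescence (BugLite, 15 min, RT) read afterwards.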
Nrf2 activator: activates Nrf2 signaling. AREc32 ARE-luciferase reporter (MCF7-derived line), luminescence, 24 h. Potency, µM (highest dose often 46.1 µM), for inactives: at the top dose activation, most hits filed as activators. actives 0.31% (n = 410,000). AID 624171; also: potency is read from the fitted curve at half-maximal effect; % of control where 0% means no effect; nearly all actives have a fitted effect of over 65% in size
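Luciferase luminescence (Steady-Glo, 30 min at room temperature) served as the read-out of ARE activation in AREc32 cells treated with compounds for 24 hr at 37 deg C.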
FLuc enzyme inh: firefly luciferase inhibition, Nrf2 hit validation | actives 4% (n = 1,400) | shares compounds with Nrf2 block | purified firefly luciferase, luminescence inhibition | Potency, µM (top dose mostly 57.5 µM), for the others: top-dose activity change, negative = inhibition, usual class: inhibitors | AID 720522; also: potency is read from the fitted curve at half-maximal effect; % is scaled to controls: 0 for no effect and ±100 for the full control effect; nearly all actives have a fitted effect of over 65% in size
Target sequence (P08659 whole entry, looked up): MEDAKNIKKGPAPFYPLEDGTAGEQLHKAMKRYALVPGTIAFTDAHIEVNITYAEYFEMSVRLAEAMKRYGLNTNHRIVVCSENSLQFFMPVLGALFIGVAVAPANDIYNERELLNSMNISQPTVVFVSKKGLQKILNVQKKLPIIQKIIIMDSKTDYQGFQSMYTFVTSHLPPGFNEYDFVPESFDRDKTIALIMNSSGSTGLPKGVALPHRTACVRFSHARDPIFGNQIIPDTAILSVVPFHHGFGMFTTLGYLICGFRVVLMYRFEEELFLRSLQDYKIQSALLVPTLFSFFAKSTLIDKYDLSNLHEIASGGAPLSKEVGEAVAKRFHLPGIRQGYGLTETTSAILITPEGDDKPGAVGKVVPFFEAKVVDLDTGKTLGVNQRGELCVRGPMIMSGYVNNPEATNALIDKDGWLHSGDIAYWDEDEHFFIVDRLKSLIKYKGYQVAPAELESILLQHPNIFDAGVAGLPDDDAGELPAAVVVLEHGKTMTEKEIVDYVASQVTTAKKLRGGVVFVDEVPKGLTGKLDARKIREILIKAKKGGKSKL
A549 tox-2: A549 cytotoxicity, Nrf2 inhibitor counterscreen. shares compounds with Nrf2 block. A549 ARE-Fluc cells, cytotoxicity counterscreen. Potency, µM (doses to about 46.1 µM), without a hit: top-dose activity change, negative = cytotoxicity, usual class: inhibitors. actives 2% (n = 1,400). AID 720523;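 also: potency is read from the fitted curve at half-maximal effect; cells exposed to compounds for 18 to 24 hours; % is scaled to controls: 0 for no effect and ±100 for the full control effect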
Nrf2 ARE inh: confirmation of Nrf2 inhibitors in A549 ARE reporter cells; A549 ARE-firefly luciferase reporter, luminescence; Potency, µM (doses to about 46.1 µM), for the others: at the top dose activity change, negative = inhibition, actives largely listed as inhibitors; AID 720524; actives 74% (n = 1,400); shares compounds with Nrf2 block; also: potency is read from the fitted curve at half-maximal effect; % is scaled to controls: 0 for no effect and ±100 for the full control effect; nearly all actives have a fitted effect of over 65% in size
* = called active by the depositor; u = inconclusive; x = no result shown; ! = not active in a repeat; [ ] = remark or other dose. Compounds with a hit are over-represented: about 3.2% of the library has one in this group of screens. Unless noted, calls follow the shape of the dose curve; as a rule, active = well fitted curve in the direction sought with a large enough effect; inconclusive = small, poorly fitted or top-dose-only effect, or another doubt; inactive = no such curve, though single readings can be large; an effect the other way counts as inactive or inconclusive.

SMILES	Nrf2 block	BRCA1 expr act	p53 reactivator	IL-2 act	A549 tox-1	Nrf2 activator	FLuc enzyme inh	A549 tox-2	Nrf2 ARE inh
O=C(Nc1ccc(-n2nncc2-c2ccccc2)cc1)c1ccccc1	-8%	12%	x	x	-1%	x	x	x	x
Cc1cc(C)nc(SCc2ccc(C(=O)NNC(=O)Nc3cccc(Cl)c3)cc2)n1	9.2µM*	-98%	-32%	-2	u	-3%	-23%	u	15µM*
COc1cc(OC)c(C(=O)/C=C/c2ccc(OCc3ccccc3)c(OC)c2)c(OC)c1	u	-79%	x	-1	-2%	u	x	x	x
COc1ccc(S(=O)(=O)N2CCOCC2)cc1NC(=O)Cc1c(Cl)cccc1Cl	-2%	-4%	-4%	0	9%	0%[9.22 µM]	x	x	x
Cc1ccc(/C=N/NC(=O)CCSc2ccccc2)cc1	-4%	1%	16%	0	-4%	4%	x	x	x
CCOc1ccc(S(=O)(=O)NCc2ccncc2)cc1NC(=O)c1ccccc1F	2.6µM*	-24%	2%	0	-12%	-1%	1%	2%	u
CCc1cccc(-n2nnc(-c3nsc(NC(=O)c4cccs4)n3)c2C)c1	u	x	x	x	8%	-1%	x	x	x
Cc1ccc(-c2noc(C3CCN(S(=O)(=O)c4ccc5c(c4)OCCO5)CC3)n2)o1	6.5µM*	-53%	-10%	-1	-11%	2%	-16%	-13%	12µM*
CCOc1ccc(S(=O)(=O)NCc2ccncc2)cc1NC(=O)c1ccccc1	0.46µM*	-44%	-3%	-7	-13%	0%	4%	0%	3.7µM*
CNc1ccc(C=C2c3ccccc3-c3ccccc32)cc1	x	-77%	x	x	x	x	u	-25%	3.7µM*
COc1cc(CN(C)c2ncnc3sccc23)ccc1OC(F)F	9.2µM*	-56%	0%	-3	-16%	3%	-4%	1%	8.2µM*
Cc1cc(C(=O)CSc2nnc(-c3cccs3)n2Cc2ccccc2)c(C)n1C	6%	-10%	-5%	-2	-8%	1%	x	x	x
COCCNC(=O)CCCn1c(SCc2ccccc2Cl)nc2c(sc3ccccc32)c1=O	-16%[9.27 µM]	x	x	x	2%	9%	x	x	x
CC1CCc2c(sc(NC(=O)/C=C/c3cccs3)c2C(=O)O)C1 (centres undefined)	6.5µM*	0%	x	0	-24%	15%	u	u	7.3µM*
Cc1cccc(OCCNc2ccc(C(F)(F)F)cc2[N+](=O)[O-])c1	u	3.2µM*	5%	23	0%	2%	x	x	x
O=C(CSc1ccc(-c2ccncc2)nn1)c1ccc(Cl)cc1	5%	-6%	1%	0	1%	0%	x	x	x
COc1cc(OC)c(/C=C/c2cc3ccccc3c[n+]2C)c(OC)c1	x	-42%	x	x	x	x	3%	u	4.6µM*
Nc1ccc(/C=C/c2nccc3ccccc23)cc1	x	-40%	x	x	x	x	2.7µM*	-7%	u
CC(=O)c1cccc(NC(=O)COc2ccccc2C(=O)Nc2ccccc2)c1	x	-5%	x	x	x	x	x	x	x
CCOc1ccc(CCNC(=O)c2cc3c(=O)n(CC)c4ccccc4c3s2)cc1OCC	1%	0%	x	x	-1%	0%	x	x	x
Cc1ccc(CN2CCN(C3CCNCC3)C(=O)C2=O)cc1	x	x	x	x	11%	0%	x	x	x
COc1ccc([C@@]23Oc4cc(OC)cc(OC)c4[C@]2(O)[C@H](O)[C@H](C(=O)N(C)C)[C@H]3c2ccccc2)cc1	0.021µM*	u	x	0	u	-2%	2%	u	0.015µM*
O=C(Nc1ccc(Oc2cccnc2)nc1)c1ccc(C(F)(F)F)cc1	5.8µM*	-18%	-6%	0	0%	0%	u	-5%	4.6µM*
O=S(=O)(c1ccc(Cl)cc1)c1nc(-c2ccco2)oc1SCc1ccccc1F	3%[9.27 µM]	x	x	x	10%	4%	x	x	x
CS(=O)(=O)NCC(c1ccco1)N1CCN(c2ccccc2)CC1 (centres undefined)	x	x	x	x	13%	2%	x	x	x
SMILES	Nrf2 block	BRCA1 expr act	p53 reactivator	IL-2 act	A549 tox-1	Nrf2 activator	FLuc enzyme inh	A549 tox-2	Nrf2 ARE inh
CCC(CC)C(=O)Nc1ccc(Sc2ccc([N+](=O)[O-])cc2)cc1	3.7µM*	-61%	-11%	0	u	5%	1%	-10%	18µM*
Cc1nn(-c2ccccc2)c(N)c1-c1ccccc1	5%	u	11%	1	-4%	0%	x	x	x
O=C(Nc1ccccc1)c1ccc(Nc2c([N+](=O)[O-])cc([N+](=O)[O-])c3ccccc23)cc1	7.3µM*	-50%	-5%	1	-29%	0%	1%	-26%	5.2µM*
Cc1cc(C)c2cccc(NC(=S)NC(=O)c3ccccc3)c2n1	5%	-44%	-2%	-1	15%	u	x	x	x
CN(CCOc1ccc(Cl)cc1)C(=O)c1cccc(S(=O)(=O)N2CCN(c3ccc(F)cc3)CC2)c1	4.1µM*	-64%	x	-5	-19%	2%	-1%	-15%	4.1µM*
COc1ccc(CNC(=O)CC2N=C3c4ccccc4N=C(SCC(=O)Nc4ccc(C(C)C)cc4)N3C2=O)cc1 (centres undefined)	x	x	x	x	-16%	0%	x	x	x
CCCCc1ccc(NC(=O)c2cc3c(=O)n4ccccc4nc3s2)cc1	16%	x	x	x	-3%	-1%	x	x	x
O=C(c1ccco1)N1CCN(c2nc3c(F)cc(F)cc3s2)CC1	x	x	x	x	5%	5%	x	x	x
Cc1ccc(NC(=O)COc2cccnc2[N+](=O)[O-])cc1S(=O)(=O)N1CCCCC1	7.3µM*	-55%	-1%	0	u	1%[9.22 µM]	-17%	-10%	u
Cc1ccc(S(=O)(=O)NCc2ccncc2)c(C)c1C	1.5µM*	-28%	-2%	-4	-6%	0%[9.22 µM]	0%	-7%	6.5µM*
O=C(Nc1cccc(S(=O)(=O)Nc2ccc(Cl)cc2)c1)c1ccccn1	8.2µM*	-27%	15%	0	u	0%	-9%	4%	x
